# AMA1 RON2 block: disrupts binding of P. falciparum AMA1 to RON2; Potency, µM (doses to about 58.2 µM), for the others: at the highest dose activity change, negative = inhibition, actives largely listed as inhibitors; hit rate 0.2% among 360,000; AID 720542; AlphaScreen AMA1-biotinylated RON2 peptide binding;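 note: potency is the fitted concentration of half-maximal effect; 0% = vehicle wells and -100% = peptide control; nearly all actives have a fitted effect of over 45% in size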
#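 AMA1 (3D7) with his tag at 25 nM final met compounds first, then biotinylated RON2 peptide at 25 nM; detection used donor plus acceptor beads, 10 µg/mL apiece, read by AlphaScreen after 30 min at room temperature.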
# HCV inh: blocks hepatitis C virus; Huh7.5.1 HCVcc-Cre infection, luciferase reporter, 44 h; Potency, µM (series often up to 41.8 µM), inactives show at the top dose activity change, negative = inhibition, actives largely listed as inhibitors; hit rate 3.4% among 340,000; AID 651820; note: potency is the fitted concentration of half-maximal effect; % is set by controls: 0 for no effect and ±100 for the full control effect
#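 Compounds are dispensed onto cells plated 4 h earlier at 1,000 per well, with HCVcc-Cre virus (about 0.5 moi) added next. Following 44 h of culture, luminescent signal is measured for 15 sec after 15 min with substrate at room temperature.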
# Pf growth 96h: inhibits malaria parasite growth, 96 h | hit rate 6.9% among 320,000 | Potency, µM (top dose mostly 28.7 µM), inactives show at the highest dose activity change, negative = inhibition, usual class: inhibitors | P. falciparum luciferase reporter growth, 96 h; note: potency is the fitted concentration of half-maximal effect; % is set by controls: 0 for no effect and ±100 for the full control effect
#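 Parasite growth measured via integrated firefly luciferase reporter in P. falciparum. Infected erythrocytes at 2% hematocrit, 0.05% parasitemia final were treated 96 hours at 37 C under 5% CO2, and luminescence was read.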
# Pf growth 48h: P. falciparum growth inhibition at 48 hours (one generation); P. falciparum luciferase growth in erythrocytes, 48 h; hit rate 5.9% among 310,000; Potency, µM (highest dose often 28.7 µM), inactives show at the highest dose activity change, negative = inhibition, most hits filed as inhibitors; note: potency is the fitted concentration of half-maximal effect; % is set by controls: 0 for no effect and ±100 for the full control effect
#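 Cell-based growth assay: transgenic P. falciparum expressing firefly luciferase, cultured in red cells within RPMI 1640 containing 0.5% w/v Albumax, 24 mM bicarbonate and gentamycin. A drop in luciferase activity indicates inhibition.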
# CHX counter: counter-screen for Shiga toxin inhibitors: cycloheximide protein synthesis inhibition; cell reporter, cycloheximide protein synthesis inhibition counterscreen; max response, %; hit rate 12% among 300,000; AID 2314; in the data active = max response mostly above about 13%, no sharp cut-off; inactive = mostly below about 14%; note: read at 38.3 µM for the half of the compounds with a filed dose; 0% is about no effect
# Shiga inhibitor: Shiga toxin inhibition. Vero cells, Shiga toxin protein synthesis inhibition reporter. inhibition, % at 38.7 µM. hit rate 9.2% among 290,000. AID 2315; in the data active = inhibition mostly above about 28%, no sharp cut-off; inactive = mostly below about 43%; note: 0% is about no effect
# An asterisk follows results filed as active; i = inactive; u = inconclusive; x = no result given; + = active, no number; [ ] = another dose, or the depositor's remark. Rows were chosen to be rich in hits. Some 21% of all compounds tested hit in one or more screens of this group. Unless noted, calls come from the whole dose curve; as a rule, active = well fitted curve in the direction sought with a large enough effect; inconclusive = small, poorly fitted or top-dose-only effect, or another doubt; inactive = no such curve, though single readings can be large; an effect the other way counts as inactive or inconclusive.
SMILES,AMA1 RON2 block,HCV inh,Pf growth 96h,Pf growth 48h,CHX counter,Shiga inhibitor
Cc1ccccc1OCCn1cc(/C(N)=N/O)c2ccccc21,2%,u,9.3µM*,x,7,2
COC(=O)c1cccc(C(=O)Nc2ccc(C)cc2)n1,3%,u,u,82%,45*,80*
CCC(NC(=O)c1oc2ccccc2c1COC)c1ccc(OC)cc1 (configuration not stated),-4%,-22%,u,u,1,15
O=C(NCC(c1cccs1)N1CCOCC1)c1cc(S(=O)(=O)N2CCOCC2)ccc1Cl (configuration not stated),-1%,6%,x,x,x,x
O=C(O)CCCOc1ccc(Cl)cc1Cl,-3%,-13%,x,x,x,x
COC(=O)[C@@]1(Cc2ccc(OC)cc2)[C@H]2c3cc(C(=O)N4CCCC4)n(CCSCCO)c3C[C@H]2CN1C(=O)c1ccccc1,-6%,-12%,1.7µM*,1µM*,-3,-7
CCc1nn(C)c(N)c1C,-1%,-3%,-18%,4%,2,-4
O=[N+]([O-])c1ccc(O)c(C=Nc2ccc3oc(Cc4ccc(Cl)cc4)nc3c2)c1,x,x,38%,u,1,-1
O=C(Nc1ccccc1-c1nnc(SCc2ccccc2Cl)o1)c1ccccc1,-3%,-29%,59%,u,-3,-26
CCn1c(SCC(=O)N2CCOCC2)nnc1-c1cccs1,-5%,12%,12µM*,-3%,6,27
CCOC(=O)N1CCC(NC(=O)CCC(=O)N2CCOc3ccc(Cl)cc32)CC1,13%,-28%,6%,34%,2,18
Oc1ccc(/C=N/N(Cc2ccccc2)c2ccccc2)c(O)c1O,3%,u,u,u,10,7
COC(=O)c1cn(-c2ccc(Cl)cc2)c(=O)c2ccccc12,-2%,u,x,2.9µM*,-3,-14
O=C(c1ccc(S(=O)(=O)N2CCCCCC2)cc1)N1CCC(CN2C(=O)c3cccc4cccc(c34)C2=O)CC1,0%,10µM*,-38%,u,-1,-6
COc1cc(C(N)=O)cc(Cl)c1OCc1ccccc1,2%,-6%,6%,10%,1,-4
COc1ccccc1Cc1c(-c2ccco2)nc2ccc(Br)cn12,5%,x,x,x,x,x
O=C(NC1CCCCC1)C(c1cc2c(cc1[N+](=O)[O-])OCO2)N1CCCCC1 (configuration not stated),x,x,13µM*,u,16,54*
CCOc1ccccc1NC(=O)CCCn1cc([N+](=O)[O-])cn1,-1%,-21%,3.3µM*,11%,9,3
COc1ccc2c(c1)O/C(=C\c1ccco1)C2=O,-23%,2%,114%,126%,30*,38
Cc1cc(C)n(-c2ccc(C(=O)Nc3cccc(S(=O)(=O)N(C)C)c3)cc2)n1,-30%,5µM*,u,-30%,-4,-14
O=[N+]([O-])c1ccc(O)c(C=Nc2ccc3c(c2)OCCO3)c1,7%,-8%,25%,248%,112*,108*
O=C(Nc1nc(-c2cccs2)cs1)c1ccc(S(=O)(=O)N2CCCCC2)cc1,-6%,18µM*,-7%,u,3,-9
O=C(NC(O)C(=O)c1ccccc1)c1ccccn1 (configuration not stated),3%,6%,-5%,-20%,26*,38*
O=C(/C=C/c1c(Cl)cccc1Cl)NCc1ccco1,2%[11.6 µM],-9%,27%,8%,13,-8
O=C(O)/C=C\C(=O)Nc1ccccc1C#Cc1ccccc1,4%,11µM*,89%,127%,59*,+
SMILES,AMA1 RON2 block,HCV inh,Pf growth 96h,Pf growth 48h,CHX counter,Shiga inhibitor
COc1cc(C=C(c2nc3ccccc3s2)c2nc3ccccc3s2)cc(OC)c1O,u,10µM*,u,u,17*,58
Cc1cc(=O)oc2cc(OC(C)C(=O)NC3(C#N)CCCCC3)ccc12 (configuration not stated),-5%,4%,15%,8%,x,x
C/C(=N\NC(=O)c1ccc(Cl)c(Cl)c1)c1ccccn1,60%,0.56µM*,u,0.59µM*,8,5
CCC1CCCCN1CCCNC(=O)c1ccc2nc(N3CCCCC3)sc2c1 (configuration not stated),0%,-30%,u,-21%,15,17
CCN(CC)C(=O)c1cc2c(=O)oc3ccccc3c2s1,11%,-29%,6%,19%,27*,34*
COc1ccc(OC)c(CN2CCN(C(=O)c3cccc(S(=O)(=O)N(C)c4ccccc4)c3)CC2)c1,-22%,x,x,x,x,x
Cc1ccc(-c2cc(C(F)F)n3ncc(C(=O)Nc4ccc(S(=O)(=O)Nc5ccccc5C)cc4)c3n2)cc1,-4%,u,15µM*,1.9µM*,10,-10
COc1ccc(-c2ccc([C@H]3[C@@H]4C=CCC[C@@]4(C)C(=O)N3Cc3ccccc3)c(F)c2)cc1,-4%,u,u,u,-2,3
CC(CNC(=O)c1ccc(-c2ccccc2)cc1)CN(C)C (configuration not stated),1%,-28%,0%,-12%,2,-12
CN(Cc1ccccc1F)C(=O)c1ccc(Oc2ccccc2)cc1,48%,-12%,2%,6%,2,19
Cc1cc(=O)c2ccccc2[nH]1,10%,12%,79%,19%,-5,-8
CCc1nc2ccc(C(=O)NCc3ccc(OC)cc3)cn2c1N(C)CCC(C)C,0%,x,x,x,x,x
Oc1ccc2ccccc2c1CNc1ccc(Br)cc1,-11%,2.5µM*,1%,29%[0.00184 µM],5,-5
CSCC[C@H](NC(=O)OC(C)(C)C)c1nnc(SCc2ccccc2)o1,-1%,-5%,-13%,6.6µM*,-1,23
CC(=O)N/N=C(\C)c1cccc(NC(=O)c2cccs2)c1,14%,-7%,-11%,18%,1,-2
N/C(Cc1nc2ccccc2s1)=N\O,84%,-5%,u,u,31*,108*
CC1(C)CC(NC(=O)c2cc(Cl)ccc2Cl)CC(C)(C)N1,5%,6%,-22%,1%,-1,-4
Cc1ccc(/C=C2/CCc3c([nH]c4ccccc34)C2=O)cc1,-2%,u,i,419%,29*,52*
CCC(CC)C(=O)NCc1ccccc1OC,6%,10%,-15%,-5%,-4,-16
OC(c1cccc(Cl)c1)c1ncc(-c2ccccc2Cl)[nH]1 (configuration not stated),-4%,x,x,x,x,x
COc1ccc(N2C(=O)c3ccc(C(=O)Nc4ccccc4O)cc3C2=O)cc1,2%,-7%,189%,-26%,4,4
CC(Oc1ccccc1)C(=O)Nc1ccc(S(=O)(=O)N2CCN(C)CC2)cc1 (configuration not stated),-6%,33%,0.066µM*,u,x,x
COc1ccc(C)c(NC(=O)NCCc2cnc[nH]2)c1,-10%,29%,u,22%,2,-4
O=C(NNS(=O)(=O)c1ccc(F)cc1)c1ccc(O)cc1,-1%,-23%,10µM*,-5%,-1,-10
COc1cc2c3nnc(-c4ccc(F)cc4)c-3cn(Cc3ccccc3)c2cc1OC,-17%,u,0.41µM*,u,1,13

# Screening data as filed in PubChem BioAssay.
